Source: PubChem
DT40 TDP1 no CPT: qHTS for Inhibitors of human tyrosyl-DNA phosphodiesterase 1 (TDP1): qHTS in cells in absence of CPT. DT40 Tdp1-/- hTDP1 cells, no CPT, ATP luminescence, 48 h. Potency, µM (series often up to 46.2 µM), for the others: at the top dose activity change, negative = growth inhibition, usual class: inhibitors. 420,000 tested, 15% active; note: potency is the fitted concentration of half-maximal effect; % is set by controls: 0 for no effect and ±100 for the full control effect; nearly all actives have a fitted effect of over 55% in size
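Compound effects on proliferation are scored in DT40 Tdp1-/-;hTDP1 cells in the absence of CPT. ATP levels (CellTiter-Glo luminescence) are recorded after a ≥48 hr, 37 °C incubation.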
IL1B secr inh: inhibitors of inflammasome signaling (IL-1 beta secretion); activity change, % at 57.5 µM; AID 743279; THP-1 LPS/ATP IL-1B secretion, AlphaLISA, 16 h; active compounds read low; 360,000 tested, 4.7% active; in the data active = activity change below about -50%; inconclusive = mostly about -30% to -49%; note: % is set by controls: 0 for no effect and ±100 for the full control effect
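Secreted IL-1B measured by AlphaLISA bead assay after 16 h compound exposure of THP-1 cells; compounds (final up to 57.5 uM) added 1 h before LPS (250 ng/mL) and ATP (1.25 mM) stimulation; lower signal means less secretion.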
DT40 TDP1 CPT: DT40-hTDP1 cell growth loss with CPT; chicken DT40 Tdp1-/-;hTDP1 cells + 20 nM CPT, ATP luminescence, 48 h; Potency, µM (series often up to 46.2 µM), inactives show top-dose activity change, negative = growth inhibition, actives largely listed as inhibitors; 420,000 tested, 12% active; AID 686979; note: potency is the fitted concentration of half-maximal effect; % is set by controls: 0 for no effect and ±100 for the full control effect; nearly all actives have a fitted effect of over 55% in size
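Chicken DT40 Tdp1-/- cells stably complemented with human TDP1 were seeded at 400 cells/well in medium containing 20 nM camptothecin, exposed to pin-transferred compounds, and grown at 37 °C for at least 48 hr. Viability was read as ATP luminescence.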
MCF10A rereplic: induces DNA re-replication in MCF 10a normal breast cells; MCF 10A DNA re-replication, Hoechst nuclear intensity, 48 h; Potency, µM (doses to about 46.1 µM), inactives show at the top dose activity, positive = re-replication, hits mostly activators; 350,000 tested, 2.9% active; note: potency is the fitted concentration of half-maximal effect; % of control where 0% means no effect; nearly all actives have a fitted effect of over 50% in size
BCR signal inh: blocks chronic active B-cell receptor signaling | ABC-DLBCL IkBa-CBG/CBR reporter, luminescence ratio, 4 h | Potency, µM (titrated, usually from 46.1 µM), without a hit: top-dose activity change, negative = inhibition, most hits filed as inhibitors | 340,000 tested, 0.05% active; active = well fitted inhibition curve with a large enough effect in the signal ratio, with a control signal flat, not every such curve was filed as active; inconclusive = small, poorly fitted or top-dose-only effect, or effect the other way, or a change in a side signal; the % refers to the signal ratio;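 note: potency is the fitted concentration of half-maximal effect; plate controls were basal doxycycline-induced cells for no effect and cells given 10 µM MG132 for full effect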
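TMD8 ABC-DLBCL cells carrying doxycycline-inducible green luciferase fused to IkappaBalpha plus unfused red luciferase were exposed to compounds (up to 46 uM) for 4 hrs at 37C. Activity came from the overlap-corrected green/red luminescence ratio.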
SW480 rereplic: induces DNA re-replication in SW480 colon adenocarcinoma cells. SW480 DNA re-replication, Hoechst DNA content imaging, 48 h. Potency, µM (top dose mostly 46.1 µM), for inactives: at the highest dose re-replication activation, usual class: activators. 340,000 tested, 1.8% active. AID 624297; note: potency is the fitted concentration of half-maximal effect; % of control where 0% means no effect; nearly all actives have a fitted effect of over 55% in size
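Image-based DNA-content assay: after two days of treatment, nuclei were labelled with the DNA dye Hoechst and imaged, and hits were compounds raising the count of nuclei showing high fluorescence intensity.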
* = called active by the depositor; ? = inconclusive; · = not tested or not shown; [ ] = remark or other dose. Compounds with a hit are over-represented: about 19% of the library has one in this group of screens. Unless noted, calls come from the whole dose curve; as a rule, active = well fitted curve in the direction sought with a large enough effect; inconclusive = small, poorly fitted or top-dose-only effect, or another doubt; inactive = no such curve, though single readings can be large; an effect the other way counts as inactive or inconclusive.

SMILES | DT40 TDP1 no CPT | IL1B secr inh | DT40 TDP1 CPT | MCF10A rereplic | BCR signal inh | SW480 rereplic
O=C(Nc1ccc(C(F)(F)F)cc1)C1CCN(S(=O)(=O)c2ccc(N3CCCC3=O)cc2)CC1 | ? | 18 | 2.6µM* | -3% | -7% | -4%
C=CCOc1ccc(Br)cc1CNCCCN1CCOCC1 | ? | -62* | 5% | 0% | 3% | 0%
CN1CCN(C(=O)CCCN2C(=O)/C(=C/c3ccc(Cl)cc3)SC2=S)CC1 | 12µM* | -4 | 15µM* | ? | ? | -3%
CCc1ccc(NC(=O)COC(=O)/C(=C/c2ccccc2OC)c2ccccc2)cc1 | ? | 3 | -2% | ? | -1% | -2%
O=C(COc1ccc2ccccc2c1)Nc1ccncc1 | 16µM* | 0 | ? | -1% | ? | -1%
CC(C)CN1C(=O)CSCC1(C)C(=O)NC(C)C (centres undefined) | 4% | -68* | 31% | · | · | ·
COc1ccc(NC(=O)CC2CCCCC2)cc1OC | -21% | 15 | -20% | 5.8µM* | ? | 7.3µM*
N#Cc1cccc(NC(=O)CCc2ccc(S(=O)(=O)N3CCOCC3)cc2)c1 | -13% | 7 | 4% | -7% | ? | -33%
COc1ccc(-c2cn(-c3ccc(C)cc3C)c(=O)[nH]2)cc1OC | ? | -2 | 15µM* | 6% | -2% | -9%
CNC(=O)C1CCC(Cn2c(=O)c3sccc3n(CC(=O)NCc3cccc(OC)c3)c2=O)CC1 (centres undefined) | -12% | · | -6% | · | · | ·
CC(=O)Nc1cccc(-c2ccnc3c2CC(C(=O)NC(C)C)O3)c1 (centres undefined) | ? | -17 | -22% | · | · | ·
CCOc1ccc2c(c1)ncn2Cc1ccccc1 | -26% | 3 | -4% | -7% | 1% | -2%
O=C(/C(=C/O)N=Nc1ccccc1)c1ccco1 | ? | -16 | ? | 15µM* | ? | ?
COc1ccc(S(=O)(=O)Nc2cc3c(cc2NCc2ccccc2)n(C)c(=O)n3C)cc1 | ? | · | 8.2µM* | · | · | ·
COc1cc(CC(=O)Nc2nc(C)cs2)cc(OC)c1OC | 21µM* | -4 | 12µM* | -6% | 1% | -4%
CCc1ccc(-n2c(=S)sc3c(=O)[nH]c(SCC(=O)NC4CCCCC4)nc32)cc1 | -2% | 21 | -9% | · | · | ·
CCN1C(=O)[C@H]2[C@@H](c3ccc(-c4ccc(C(C)=O)cc4)c(OC)c3)N[C@@](Cc3ccccc3)(C(=O)OC)[C@H]2C1=O | ? | ? | ? | 20% | -2% | 20%
CCN(CC)S(=O)(=O)c1ccc(NC(=O)[C@H](CSCc2ccccc2)N2Cc3ccccc3C2=O)cc1 | ? | · | 21µM* | · | · | ·
COc1cc(-c2csc(CCn3nc(C)cc3C)n2)cc(OC)c1OC | 18µM* | -13 | 21µM* | -39% | -3% | ?
O=C(c1cc(C(F)(F)F)cc(C(F)(F)F)c1)N1CCC2(CC1)CCN(c1ccccc1)CC2 | -10% | · | 6% | · | · | ·
O=C(NCCc1ccccc1)c1ccc(CSc2nc3ccncc3n2Cc2ccccc2)cc1 | ? | · | 4.6µM* | · | · | ·
CCc1nn(CC(=O)NCCCc2ccccc2)c(=O)c2cc3cc(F)ccc3n12 | 0% | 3 | 0% | 1% | 1% | 5%
Cc1ccc(CN(Cc2ccccc2)C(=S)NCC(=O)NCc2cccnc2)o1 | -11% | -4 | ? | -1% | ? | -13%
Cc1ccc(C2=NN3C(=O)c4ccccc4C3C2)cc1 (centres undefined) | ? | -7 | -30% | -2% | ? | -13%
CN1CCN(/C=N/c2sc3c(c2C#N)CCCCC3)CC1 | ? | 3 | ? | 25% | 4% | 4%
SMILES | DT40 TDP1 no CPT | IL1B secr inh | DT40 TDP1 CPT | MCF10A rereplic | BCR signal inh | SW480 rereplic
CC(C)CC1C(=O)N(Cc2cn(CCC3OCCCO3)nn2)CCS(=O)(=O)N1Cc1ccc(-c2ccc(Cl)nc2)cc1 (centres undefined) | 21µM* | 58 | ? | · | · | ·
CSCCC(c1nnnn1C1CCCC1)N1CCN(C/C=C/c2ccccc2)CC1 (centres undefined) | ? | 0 | ? | · | · | ·
COc1cc([N+](=O)[O-])cc(/C=N/NC(=O)CC#N)c1O | · | · | · | · | -12% | ·
C[C@H]1CN([C@@H](C)CO)C(=O)CCCn2nncc2CO[C@H]1CN(C)C(=O)C1CCCCC1 | ? | 3 | ? | · | · | ·
CCN1C(=O)C(O)(CC(=O)c2cc(C)ccc2C)c2ccccc21 (centres undefined) | -18% | 13 | -27% | 12% | 0% | 13%
COc1cc(OC)nc(Nc2nc(C(N)Cc3ccc(Cl)cc3)cs2)n1 (centres undefined) | 15µM* | -89* | 23µM* | · | · | ·
Cc1cc(C)nc(NS(=O)(=O)c2ccc(NC(=O)CCC(=O)O)cc2)n1 | 5% | 3 | -2% | -10% | · | -1%[9.22 µM]
Cc1ccc(C(=O)N2CCN(Cc3ccccc3)CC2)o1 | -2% | -16 | -6% | -22% | 3% | -2%
CCCCN(C)CCNC(=O)CN1C(=O)CSc2ccc(S(=O)(=O)N3CCCC3)cc21 | 3% | -8 | 0% | -1% | 0% | -7%
CC1CCN(S(=O)(=O)c2ccc([N+](=O)[O-])cc2)CC1 | 0% | 0 | 11% | -1% | 1% | -4%
CSc1cccc(NC(=O)C2CCN(S(=O)(=O)c3ccc(F)cc3)CC2)c1 | 21µM* | -2 | ? | ? | · | 0%
CC(NC(=O)CCc1ccccc1)c1cc2c(cc1Cl)OCCO2 (centres undefined) | ? | -2 | 15µM* | ? | 4% | 18%
O=C(CN1C(=O)/C(=C/c2cccc(Br)c2)SC1=S)N1CCCC1 | 9.2µM* | -10 | 3.3µM* | 9% | -1% | ?
OCC1(Cc2ccc(Cl)cc2)CCN(Cc2ccccc2F)CC1 | ? | -26 | ? | 12% | 0% | -9%
CCN(CC)C(=O)c1ccc2c(c1)N(Cc1ccc(C(F)(F)F)cc1)C(=O)c1ccccc1S2 | 18µM* | · | 16µM* | · | · | ·
COc1ccc(C(C(=O)NC(C)(C)C)N(C(=O)CCC(=O)Nc2cc(C)on2)c2ccc(C)c(C)c2)cc1 (centres undefined) | ? | ? | ? | 15% | 5% | -4%
NC(=O)[C@H]1CC2(CC(c3cccc(NC(=O)COc4ccc(Cl)cc4)c3)=NO2)CN1C(=O)c1ccccc1C(=O)c1ccccc1 (some centres undefined) | 18µM* | ? | 21µM* | ? | ? | 2%
Cc1cccc(CNc2cc(-c3ccccc3C)ncn2)c1 | 6.5µM* | · | 15µM* | · | · | ·
